Source: PubChem BioAssay (Tox21)
Several values for one entry are separate records, joined by “and”; a condition that tells them apart may be missing. Equal values may be shown once. A number with no mark means an inactive call. Inconclusive results are not listed. Entries that show only a call come without a potency. Activity calls are given as the source filed them. Unless noted, calls come from the whole dose curve; as a rule, active = well fitted curve in the direction sought with a large enough effect in the repeat runs; inconclusive = weak or mixed curves; inactive = no such curve, though single readings can be large; an effect the other way counts as inactive or inconclusive.

Tests used:
[1] = qHTS assay to identify small molecule antagonists of the estrogen related receptor (ERR) signaling pathway from Tox21 library - cell viability counter screen (AID 1224834); note: nearly all actives have a fitted effect of over 30% in size; note: potency is the fitted concentration of half-maximal effect
Procedure, shortened: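 ERR cells, 2,000/well; 6 h settle at 37 C/5% CO2; pin-tool compound transfer in DMSO; 17.5 h at 37 C; CellTiter-Fluor, 30 min; fluorescence intensity.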

[2] = target: Luciferin 4-monooxygenase (Photinus pyralis) (UniProt P08659); test: qHTS assay to identify small molecule inhibitors of firefly luciferase (AID 1224835); note: nearly all actives have a fitted effect of over 25% in size
Chain of Luciferin 4-monooxygenase (Photinus pyralis) (P08659 whole entry, looked up): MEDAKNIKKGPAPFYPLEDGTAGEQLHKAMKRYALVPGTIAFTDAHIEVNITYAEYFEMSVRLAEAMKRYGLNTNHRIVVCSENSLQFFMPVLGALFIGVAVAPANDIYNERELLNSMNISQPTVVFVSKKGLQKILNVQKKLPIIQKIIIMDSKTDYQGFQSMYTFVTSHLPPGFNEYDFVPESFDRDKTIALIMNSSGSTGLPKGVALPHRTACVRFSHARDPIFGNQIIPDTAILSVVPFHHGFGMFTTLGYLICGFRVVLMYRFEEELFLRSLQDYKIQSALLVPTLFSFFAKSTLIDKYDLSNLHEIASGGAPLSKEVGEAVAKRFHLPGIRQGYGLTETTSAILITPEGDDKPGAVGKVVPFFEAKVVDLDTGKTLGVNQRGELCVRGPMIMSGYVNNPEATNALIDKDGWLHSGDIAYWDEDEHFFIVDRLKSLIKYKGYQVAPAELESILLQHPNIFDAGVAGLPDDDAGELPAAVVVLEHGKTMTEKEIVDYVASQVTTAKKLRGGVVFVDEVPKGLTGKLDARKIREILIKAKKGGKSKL
Procedure, shortened: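 Biochemical qHTS: compounds run as interplate titrations against purified firefly enzyme, with D-luciferin and ATP each at its KM concentration. Light output recorded by CCD imaging.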

[3] = qHTS assay to identify small molecule agonists of the constitutive androstane receptor (CAR) signaling pathway - cell viability counter screen (AID 1224836); note: nearly all actives have a fitted effect of over 45% in size; note: potency is the fitted concentration of half-maximal effect
Procedure, shortened: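 Viability read-out: CellTiter-Fluor fluorescence after 23 h compound exposure at 37 C/5% CO2 in double-stable HepG2-CYP2B6-hCAR cells, with PK11195 present at 0.75 uM final; compounds tested in 15-point titration.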

[4] = qHTS assay to identify small molecule antagonists of the constitutive androstane receptor (CAR) signaling pathway - cell viability counter screen (AID 1224837); note: nearly all actives have a fitted effect of over 45% in size; note: potency is the fitted concentration of half-maximal effect
Procedure, shortened: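 Viability was measured with CellTiter-Fluor in a HepG2 line carrying stably transfected hCAR and a CYP2B6-2.2kb construct. Cells were exposed for 23 hr at 37 C to 15 compound concentrations with 50 nM CITCO as agonist.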

[5] = qHTS assay to identify small molecule antagonists of the estrogen related receptor signaling pathway with the pleiotropic PPARgamma coactivator (PGC) from Tox21 10K library - cell viability counter screen (AID 1224840; active = well fitted cell-killing curve with a large enough effect in the repeat runs, not every such curve was filed as active; note: nearly all actives have a fitted effect of over 40% in size; note: potency is the fitted concentration of half-maximal effect)
Procedure, shortened: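 Multiplexed viability counter screen in the PGC/ERR cell line: cells treated with DMSO-dissolved compounds for 17.5 hours at 37 C, then viability measured as CellTiter-Fluor fluorescence.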

[6] = target: Thyrotropin receptor (Homo sapiens) (UniProt P16473); test: qHTS assay to identify small molecule agonists of the thyroid stimulating hormone receptor (TSHR) signaling pathway (AID 1224843; calls by dose curve; note: nearly all actives have a fitted effect of over 45% in size)
Chain of Thyrotropin receptor (Homo sapiens) (P16473 whole entry, looked up): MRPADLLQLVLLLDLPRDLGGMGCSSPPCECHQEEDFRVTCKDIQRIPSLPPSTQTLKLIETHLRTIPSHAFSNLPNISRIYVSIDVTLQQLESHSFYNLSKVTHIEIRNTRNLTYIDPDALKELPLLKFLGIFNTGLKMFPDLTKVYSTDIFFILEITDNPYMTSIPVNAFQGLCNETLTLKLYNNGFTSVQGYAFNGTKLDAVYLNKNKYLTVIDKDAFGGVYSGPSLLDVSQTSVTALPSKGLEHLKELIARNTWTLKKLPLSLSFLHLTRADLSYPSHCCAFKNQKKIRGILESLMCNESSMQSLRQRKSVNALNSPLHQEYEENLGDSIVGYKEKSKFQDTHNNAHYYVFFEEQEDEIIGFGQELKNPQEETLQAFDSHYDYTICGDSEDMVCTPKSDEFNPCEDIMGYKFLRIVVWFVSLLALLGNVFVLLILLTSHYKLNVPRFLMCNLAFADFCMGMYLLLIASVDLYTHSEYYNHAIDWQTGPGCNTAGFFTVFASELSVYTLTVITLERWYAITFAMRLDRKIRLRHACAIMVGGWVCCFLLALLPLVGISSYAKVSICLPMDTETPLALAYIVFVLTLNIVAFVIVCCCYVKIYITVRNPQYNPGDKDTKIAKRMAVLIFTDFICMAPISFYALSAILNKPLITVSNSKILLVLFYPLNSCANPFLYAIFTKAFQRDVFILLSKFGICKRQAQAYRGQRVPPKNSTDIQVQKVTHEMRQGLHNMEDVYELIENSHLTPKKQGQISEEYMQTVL
Procedure, shortened: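 Agonist-mode screen: TSHR HEK293 cells received test chemicals for half an hour at room temperature, then HTRF cAMP detection reagents for one hour prior to fluorescence measurement. Each chemical ran as a 15-concentration series, triplicated.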

[7] = qHTS assay to identify small molecule agonists of H2AX (AID 1224845; active = well fitted activation curve with a large enough effect in the signal ratio in the repeat runs, not every such curve was filed as active; the % refers to the signal ratio; note: potency is the fitted concentration of half-maximal effect)
Procedure, shortened: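 Wild-type CHO-K1 cells, plated overnight, exposed 3hr at 37C to 15 concentrations (0.76% DMSO final). Lysed, then HTRF anti-pH2AX (S139) cryptate and anti-H2AX-d2 antibodies, 24 hr room temperature; 665/620 nm emission read.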

[8] = qHTS assay to identify small molecule agonists of the hypoxia (HIF-1) signaling pathway (AID 1224846; active = well fitted activation curve with a large enough effect in the signal ratio in the repeat runs, not every such curve was filed as active; the % refers to the signal ratio)
Procedure, shortened: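 Compounds from the Tox21 10K library, dissolved in DMSO, are tested for induction of a hypoxia response element–controlled beta-lactamase reporter in ME-180 cells. Exposure lasts 17 hrs at 37C after a 5 hr settling period, followed by CCF4-AM FRET substrate.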

[9] = qHTS assay to identify small molecule agonists of H2AX - cell viability counter screen (AID 1224847; calls by dose curve; note: nearly all actives have a fitted effect of over 30% in size; note: potency is the fitted concentration of half-maximal effect)
Procedure, shortened: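 CHO-K1 wt, 1000 cells/well, o/n 37C; cpds 15 conc, 3 h 37C, 0.76% DMSO; CellTiter-Glo, 30 min RT, luminescence.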

[10] = qHTS RealTime-Glo MT Cell Viability Assay in HepG2 cells - 24 hour (AID 1224867); note: nearly all actives have a fitted effect of over 50% in size
Procedure, shortened: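 Cell number in HepG2 cultures estimated from NanoLuc luminescence generated by metabolic reduction of a prosubstrate by living cells. The homogeneous, nonlytic format allowed repeated reads at 0, 8, 16, 24, 32 and 40 h of compound exposure.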

[11] = A CellTox Green Cytotoxicity Assay to monitor cytotoxicity in HEK293 cells - 0 hour (AID 1224869); note: nearly all actives have a fitted effect of over 50% in size
Procedure, shortened: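 Cells (HEK293, 600/well) and dye reagent are dispensed together. After 5 h at 37 C, 23 nL compound is pinned in. Plates stay at 37 C for 40 h with fluorescence read at 0h, 8h, 16h, 24h, 32h and 40h.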

[12] = qHTS assay to identify small molecule antagonists of the estrogen related receptor signaling pathway with the pleiotropic PPARgamma coactivator (PGC) from Tox21 10K library (AID 1224841; call rule not given here; note: actives are mostly falling curves and most rising ones were filed inactive; nearly all actives have a fitted effect of over 50% in size; note: potency is the fitted concentration of half-maximal effect)
Procedure, shortened: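 Steps: plate 2,000 PGC/ERR cells per well; incubate 6 h at 37 C with 5% CO2; transfer compounds from DMSO stocks by pin tool; incubate 18 h at 37 C; add One-Glo; measure luminescence 30 min later.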

[13] = qHTS assay to identify small molecule agonists of the hypoxia (HIF-1) signaling pathway - cell viability counter screen (AID 1224844; calls by dose curve; note: nearly all actives have a fitted effect of over 50% in size)
Procedure, shortened: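 Cytotoxicity was measured in parallel with the HRE-driven beta-lactamase readout: after 17 hrs of compound exposure at 37C, HRE-bla ME-180 cells received CellTiter-Glo and luminescence was recorded 30 min later.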

[14] = qHTS assay to identify small molecule agonists of the estrogen related receptor (ERR) signaling pathway from Tox21 library (AID 1224849; calls by dose curve; note: nearly all actives have a fitted effect of over 15% in size); conditions: ERR reporter cell line, ONE-Glo luciferase, 18 h; at 92.4 µM (top of the series) unless noted
Procedure, shortened: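 Cells carrying the ERR reporter were plated and allowed to settle for 6 h, exposed to library compounds for 18 h at 37 C, then lysed with ONE-Glo and luminescence measured.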

[15] = qHTS RealTime-Glo MT Cell Viability Assay in HEK293 cells - 32 hour (AID 1224868); note: nearly all actives have a fitted effect of over 50% in size; note: potency is the fitted concentration of half-maximal effect
Procedure, shortened: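 Homogeneous bioluminescent viability format in HEK293 cells (600 cells/well). Following 5 h at 37 C/5% CO2, 23 nL compound was pintooled; the signal was measured repeatedly during 40 h incubation.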

[16] = target: Nuclear receptor subfamily 1 group I member 3 (Homo sapiens) (UniProt Q14994); test: qHTS assay to identify small molecule antagonists of the constitutive androstane receptor (CAR) signaling pathway (AID 1224838);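 note: HepG2 cells stably expressing hCAR with CYP2B6 luciferase reporter stimulated by CITCO; nearly all actives have a fitted effect of over 40% in size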
Chain of Nuclear receptor subfamily 1 group I member 3 (Homo sapiens) (Q14994 whole entry, looked up): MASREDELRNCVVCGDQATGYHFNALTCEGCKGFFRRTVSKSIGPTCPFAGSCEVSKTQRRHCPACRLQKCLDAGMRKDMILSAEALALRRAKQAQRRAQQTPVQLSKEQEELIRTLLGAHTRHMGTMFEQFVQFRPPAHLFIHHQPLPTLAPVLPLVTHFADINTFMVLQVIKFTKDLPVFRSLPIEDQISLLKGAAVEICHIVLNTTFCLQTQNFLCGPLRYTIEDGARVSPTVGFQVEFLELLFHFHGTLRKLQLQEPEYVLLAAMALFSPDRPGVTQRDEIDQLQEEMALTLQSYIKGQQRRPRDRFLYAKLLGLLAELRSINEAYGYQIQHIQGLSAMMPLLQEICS
Procedure, shortened: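 Antagonist mode used CITCO at a final 50 nM to activate CAR in human hepatoma HepG2 cells carrying stable hCAR and a 2.2 kb CYP2B6 promoter-luciferase construct. Compounds were tested at 15 concentrations over 24 h, with luminescence as the end point.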

[17] = target: Nuclear receptor subfamily 1 group I member 3 (Homo sapiens) (UniProt Q14994); test: qHTS assay to identify small molecule agonists of the constitutive androstane receptor (CAR) signaling pathway (AID 1224839); note: nearly all actives have a fitted effect of over 15% in size
Procedure, shortened: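 Luminescence read-out (ONE-Glo, 30 min, room temperature) from double-stable HepG2-CYP2B6-hCAR cells exposed 24 h to 15-point compound series in presence of 0.75 uM PK11195 final.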

[18] = qHTS assay to identify small molecule agonists of the estrogen related receptor signaling pathway with the pleiotropic PPARgamma coactivator (PGC) from Tox21 10K library (AID 1224842); note: nearly all actives have a fitted effect of over 15% in size
Procedure, shortened: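 PGC/ERR reporter cell line, 2,000 cells per well, incubated 6 h at 37 C before 23 nL compound in DMSO was added. After 18 h at 37 C, One-Glo luminescence read following 30 min at room temperature.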

[19] = qHTS assay to identify small molecule antagonists of the estrogen related receptor (ERR) signaling pathway from Tox21 library (AID 1224848); note: nearly all actives have a fitted effect of over 50% in size; note: potency is the fitted concentration of half-maximal effect
Procedure, shortened: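 Quantitative high-throughput format: ERR reporter cells (2,000/well) pre-incubated 6 h, treated 18 h at 37 C with compounds in DMSO alongside positive and negative controls, then read by ONE-Glo luminescence.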

[20] = qHTS RealTime-Glo MT Cell Viability Assay in HepG2 cells - 40 hour (AID 1224870); note: nearly all actives have a fitted effect of over 50% in size
Procedure, shortened: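 HepG2 cells (600/well) mixed with RealTime-Glo MT reagent, settled 5 h at 37 C/5% CO2 before compound addition. Nonlytic NanoLuc luminescence from viable-cell prosubstrate reduction read repeatedly during 40 h treatment at 37 C.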

| Structure (SMILES) | Potency [1] | Potency [2] | Potency [3] | Potency [4] | Potency [5] | Potency [6] | Potency [7] | outcome [8] | Potency [9] | Potency [10] | Potency [11] | Potency [12] | Potency [13] | activity change, positive = activation [14] | Potency [15] | Potency [16] | Potency [17] | Potency [18] | Potency [19] | Potency [20] |
| --- | --- | --- | --- | --- | --- | --- | --- | --- | --- | --- | --- | --- | --- | --- | --- | --- | --- | --- | --- | --- |
| ClCC(Br)CBr (stereo unspecified) | inactive | inactive | inactive | inactive | inactive | inactive | inactive | inactive | inactive | inactive | inactive | – | – | – | – | – | – | – | – | – |
| CCOP(=O)(OCC)SCCSCC | inactive | inactive | inactive | inactive | inactive | inactive | – | inactive | inactive | inactive | inactive | inactive | inactive | -5.82% and 8.45% | inactive | – | – | – | – | – |
| CCBr | inactive | inactive | – | inactive | inactive | inactive | inactive | inactive | inactive | inactive | inactive | inactive | – | 6.77% | inactive | inactive | inactive | inactive | inactive | – |
| O=Cc1ccc2c(c1)OCO2 | inactive | inactive | inactive | inactive | – | inactive | inactive | inactive | inactive | inactive | inactive | – | – | – | – | – | – | – | – | inactive |
| Clc1cc(C(Cl)(Cl)Cl)cnc1Cl | inactive | inactive | 43.3 µM (active) | – | – | inactive | 89.8 µM (active) | inactive | inactive | inactive | inactive | inactive | inactive | 0.0985% | 34.7 µM (active) | – | – | – | – | inactive |
| O=NN1CCCCCC1 | inactive | inactive | inactive | inactive | inactive | inactive | inactive | inactive | inactive | inactive | inactive | – | inactive | – | inactive | – | – | – | – | inactive |
| CC1C(=O)C[C@]2(C(C)C)C[C@H]12 (stereo partly specified) | inactive | inactive | inactive | inactive | – | inactive | inactive | inactive | inactive | inactive | inactive | – | – | – | inactive | – | – | – | – | – |
| S=C=NCc1ccccc1 | inactive | inactive | inactive | – | inactive | inactive | inactive | – | inactive | inactive | inactive | inactive | inactive | -18.1% | 44.1 µM (active) | – | inactive | – | – | inactive |
| CCOP(=S)(OCC)SCSCC | inactive | inactive | inactive | inactive | inactive | – | inactive | inactive | inactive | inactive | inactive | – | inactive | – | – | – | – | – | – | inactive |
| Cc1c(F)c(F)c(COC(=O)C2C(/C=C(\Cl)C(F)(F)F)C2(C)C)c(F)c1F (stereo unspecified) | inactive | inactive | inactive | inactive | inactive | – | inactive | inactive | – | inactive | inactive | – | – | – | inactive | – | – | – | – | inactive |
| O=[N+]([O-])c1ccc(F)c([N+](=O)[O-])c1 | 34.7 µM (active) | inactive | – | 34.7 µM (active) | 55 µM (active) | – | inactive | – | 57.2 µM (active) | inactive | inactive | 49 µM (active) | – | -38.2% | – | inactive | inactive | inactive | – | – |
| O=[N+]([O-])c1cc(C(F)(F)F)cc([N+](=O)[O-])c1Cl | 34.5 µM (active) | inactive | inactive | – | – | inactive | inactive | inactive | inactive | inactive | inactive | inactive | – | -42.9% | – | – | – | inactive | 61.4 µM (active) | inactive |
| CCCCNP(N)(N)=S | inactive | inactive | inactive | inactive | inactive | inactive | inactive | inactive | inactive | inactive | inactive | – | inactive | – | inactive | – | – | – | – | inactive |
